Experimental data taken from PubChem BioAssay AID504466 (National Center for Advancing Translational Sciences (NCATS), 2011).
The campaign covered roughly 330,000 compounds. About 4,200 (1.3%) were called active. Inconclusive results (about 6%) are left out. Many of the other results were omitted from the sample, so actives are more common in it than they were. Values without a mark were called inactive. Calls come from the whole dose curve; as a rule, active = well fitted activation curve with a large enough effect; inconclusive = small, poorly fitted or top-dose-only effect; inactive = no such curve, though single readings can be large or run the other way.

Test: qHTS screen for small molecules that induce genotoxicity in human embryonic kidney (HEK293T) cells expressing luciferase-tagged ELG1; note: nearly all actives have a fitted effect of over 60% in size; for activity change, positive = activation: % of control where 0% means no effect
Conditions: HEK293T ELG1-luciferase reporter, luminescence, 16 h; series mostly up to 46 µM; activity change, positive = activation: at the top concentration
Method in brief: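 Genotoxic stress is detected as increased luminescence from luciferase-tagged ELG1 in HEK293T cells, measured with ONE-Glo after a 16 hr treatment at 37 °C.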
Potency is the fitted concentration of half-maximal effect.

SMILES | activity change, positive = activation | Potency
Cc1cccc(S(=O)(=O)CC(=O)Nc2nc(-c3ccccc3)cs2)c1 | -2.42% | –
Nn1c(SCC(=O)Nc2ccc3c(c2)CCC3)nnc1C1CC1 | 0.947% | –
COC(=O)C1C(=O)c2c([nH]c(C(=O)OCCSC)c2C)CC1C (configuration not stated) | – | 16.4 µM (active)
C/C(=N\NC(=O)c1ccccc1F)c1ccccn1 | – | 3.66 µM (active)
O=C(Nc1ccccc1N1CCOCC1)c1csc2c1CCCC2 | 0.737% | –
CCN(C(=O)COC(=O)c1ccccc1O)c1cccc2ccccc12 | -3.96% | –
CC(C)/C=N/NC(=O)c1cc(Br)ccc1O | -0.104% | –
C=CCNC(=O)c1cc(-c2ccccc2O)on1 | – | 18.4 µM (active)
COc1ccc(NC(=O)CCCC2CCCCC2)c(OC)c1 | – | 18.3 µM (active)
O=C(Nc1cc(S(=O)(=O)N2CCCCC2)ccc1Cl)C1COc2ccccc2O1 (configuration not stated) | -5.67% | –
N#CNC1=NCN(CCc2ccccc2)CN1 | -0.27% | –
O=C(NCCCn1ccnc1)c1ccccc1F | 3.39% | –
CC(C)N(C(=O)[C@H]1C[C@H](CC(=O)NCCC2=CCCCC2)C(=O)N2CCc3c([nH]c4cc(CCC(=O)N(C)C)ccc34)[C@]12C)C(C)C | 3.22% | –
O=C1/C(=C/c2cccs2)CCc2ccccc21 | – | 8.2 µM (active)
COc1ccc(S(=O)(=O)N(C)C[C@@H]2Oc3ccc(NC(=O)Nc4c(C)noc4C)cc3C(=O)N([C@H](C)CO)C[C@@H]2C)cc1 | 3.81% | –
CCc1c(C)sc(NC(=O)c2cccs2)c1C(N)=O | – | 18.4 µM (active)
O=C(CSc1nccn1-c1cccc(F)c1)NC1CCCC1 | -1.66% | –
Cc1ccc(NC(=O)C2CC2)cc1S(=O)(=O)N1CCOCC1 | -0.262% | –
Cc1occc1C(=O)Nc1cccc(Cn2cccn2)c1 | 4.11% | –

SMILES | activity change, positive = activation | Potency
C=CC1=C(C(=O)O)N2C(=O)[C@@H](NC(=O)/C(=N\OCC(=O)O)c3csc(N)n3)[C@H]2SC1 | 0.264% | –
CC1(C)C(c2cccs2)=[N+]([O-])C2(CCCCC2=O)N1O (configuration not stated) | -5.57% | –
O=C(Nc1nc(-c2ccc(-c3ccccc3)cc2)cs1)c1cnccn1 | 15.3% | –
COc1ccc(-c2csc(NC(=O)COC(=O)Cc3ccc(Cl)cc3Cl)n2)cc1 | – | 23.1 µM (active)
O=C(CSc1nnc2ccccn12)c1ccccc1 | – | 11.6 µM (active)
CCCOC(=O)Nc1ccccc1C(N)=O | -0.681% | –
CC(C)(C)OC(=O)NNc1c2ccccc2nc2ccccc12 | -4.89% | –
COc1ccc(C(=O)C(C)OC(=O)c2cccc(S(=O)(=O)Nc3c(C)n(C)n(-c4ccccc4)c3=O)c2)cc1 (configuration not stated) | 1.17% | –
CCn1c(SCc2ccccc2)nc2cc(OC)c(OC)cc2c1=O | 3.09% | –
C/C(=N\Nc1ncc(Cl)cc1Cl)c1ccc(S(=O)(=O)NCc2ccco2)cc1 | 0.852% | –
c1coc(CNc2ncnc3ccccc23)c1 | -10.6% | –
CC(OC(=O)c1ccc(Cl)cc1O)C(=O)NCCC1=CCCCC1 (configuration not stated) | -1.69% | –
CCN1C[C@@H]2[C@@H]3C(=O)N(Cc4ccccc4)C(=O)[C@@H]3[C@](Cc3ccccc3)(C(=O)OC)N2C1=NC1CCCCC1 | -3.08% | –
CCOC(=O)N1CCC(NC(=O)c2cnn3ccccc23)CC1 | -1.21% | –
O=C(Oc1ccc(-c2nc(-c3ccccn3)no2)cc1)c1ccccc1 | – | 0.517 µM (active)
C/C=C/c1ccc(OCC(=O)NNC(=O)CN(C)S(=O)(=O)c2ccc(C)cc2)c(OC)c1 | 0.0839% | –
CCN(C[C@H]1N[C@@](CC)(C(=O)OC)[C@H]2C(=O)N(Cc3ccccc3)C(=O)[C@@H]12)S(=O)(=O)c1ccccc1 | -3.54% | –
CCC(C)c1ccc(NC(=O)COC(=O)C2CCCC2)cc1 (configuration not stated) | 13.7% | –
COc1ccc(S(=O)(=O)Nc2cccc3c2O[C@H](CN(C)S(=O)(=O)c2ccc(OC)cc2)[C@@H](C)CN([C@H](C)CO)C3=O)cc1 | -0.316% | –

SMILES | activity change, positive = activation | Potency
Cn1cncc1C#Cc1c(-c2ccsc2)sc2ccccc12 | -2.38% | –
Cc1ccc(-n2nc3ccc(NC(=O)/C=C/c4ccco4)cc3n2)cc1C | 19.8% | –
CCC(=O)c1ccc(OCC(=O)OCC(=O)N2CCc3ccccc3C2)cc1 | 4.03% | –
O=C1CSc2ccc(C(=O)NCc3ccccn3)cc2N1 | 6.33% | –
Cc1ccc(NC(=O)Cn2cnc3c(OCc4ccccc4)ncnc32)cc1C | 3.02% | –
CC(C)C(=O)NCc1cc(-c2ccc(Cl)cc2)no1 | 7.48% | –
O=C1NC[C@@H](c2ccccc2)OC(=O)[C@H](Cc2ccc(F)cc2)CC/C=C/C[C@H]1CC(=O)N(CCO)Cc1ccccc1 | -3.64% | –
CC[C@]1(C(=O)OC)[C@H]2C(=O)N(Cc3ccccc3)C(=O)[C@H]2[C@H]2CN=C(SCc3ccccc3)N21 | -1.3% | –
Cc1ccc2cc(/C=N/Nc3ccc(C(=O)O)cc3)c(Cl)nc2c1 | – | 18.3 µM (active)
C=CC[C@H](CC(=O)N(CCO)Cc1ccccc1)C(=O)N[C@@H](COC(=O)[C@@H](CC=C)Cc1ccc(F)cc1)Cc1ccccc1 | -6.21% | –
O=C(Nc1ccccc1)Nc1ccc(C(F)(F)F)cn1 | 8.04% | –
CC[C@@]1(C(=O)OC)N[C@H](CN(C)C(C)=O)[C@@H]2C(=O)N(C)C(=O)[C@@H]21 | 1.22% | –
O=C(COc1ccccc1F)NNC(=O)c1cc(Br)ccc1Cl | -1.83% | –
CC1O[C@@H](OC2C(O)C(C)O[C@H](OC(=O)[C@]34CCC(C)(C)C[C@H]3C3=CCC5[C@@]6(C)CC(O)C(O[C@@H]7OC(CO)C(O)[C@@H](O)[C@@H]7O)[C@@](C)(C(=O)O)C6CC[C@@]5(C)[C@]3(CO)CC4)C2O[C@H]2OC(C)[C@@H](O[C@@H]3OCC(O[C@@H]4OC(CO)C(O)[C@H](O)C4O)[C@@H](O)[C@@H]3O)[C@H](O)C2O)C(O)C(O)C1O (some centres not stated) | -0.551% | –
C[C@H](CO)N1C[C@H](C)[C@@H](CN(C)Cc2ccc(-c3ccccc3)cc2)Oc2ccc(NC(=O)Cn3cnnn3)cc2C1=O | -0.487% | –
O=C(O)c1ccccc1C(=O)Nc1nc(-c2ccccc2)cs1 | 1.21% | –
O=C1CC2(CCCC2)C(=O)N1CN1CCN(S(=O)(=O)c2ccc(F)cc2F)CC1 | -1.8% | –
CC1CN/C(=C\C(=O)c2ccc(Br)cc2)C(=O)N1 (configuration not stated) | – | 1.3 µM (active)
N/C(=N\OC(=O)Cc1ccc([N+](=O)[O-])cc1)c1ccccn1 | 12% | –
